Common to all, as to experiment: protein-binding microarray (PBM); PBM: ~300 nM protein, 6 mM HEPES pH 7.8, 80 mM KCl, 0.5 mM EDTA, 0.5 mM EGTA, 6% glycerol, 35 ng/ul poly-dIdC, 1% milk, 1 h, room temperature; Ap Aiptasia and Nv Nematostella (sea anemones) / Co Capsaspora / Aq Amphimedon (sponge) / Dm Drosophila / Hu human; RHD is the Rel homology domain; high values mean tight binding
Common to all, as to conditions: dsDNA, one strand shown

Assay [1] deals with T1, GST-Ap-NF-kB RHD (Exaiptasia pallida (Aiptasia), UniProt A0A913YAJ5 2-422).
T1 sequence: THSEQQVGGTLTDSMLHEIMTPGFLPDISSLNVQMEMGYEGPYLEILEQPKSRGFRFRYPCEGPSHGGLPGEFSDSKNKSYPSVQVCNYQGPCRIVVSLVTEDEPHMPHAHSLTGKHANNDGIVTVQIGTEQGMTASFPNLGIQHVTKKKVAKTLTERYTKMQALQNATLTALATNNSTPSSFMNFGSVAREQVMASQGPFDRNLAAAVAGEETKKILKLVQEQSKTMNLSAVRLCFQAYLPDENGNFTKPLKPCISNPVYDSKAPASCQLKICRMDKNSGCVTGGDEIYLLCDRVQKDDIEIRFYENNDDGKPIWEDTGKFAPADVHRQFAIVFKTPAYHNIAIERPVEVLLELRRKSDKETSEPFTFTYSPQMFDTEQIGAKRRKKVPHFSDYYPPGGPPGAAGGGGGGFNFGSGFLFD

Assay [2] deals with T2, GST-Dm-Relish (Drosophila melanogaster, UniProt Q94527 99-473).
T2 sequence: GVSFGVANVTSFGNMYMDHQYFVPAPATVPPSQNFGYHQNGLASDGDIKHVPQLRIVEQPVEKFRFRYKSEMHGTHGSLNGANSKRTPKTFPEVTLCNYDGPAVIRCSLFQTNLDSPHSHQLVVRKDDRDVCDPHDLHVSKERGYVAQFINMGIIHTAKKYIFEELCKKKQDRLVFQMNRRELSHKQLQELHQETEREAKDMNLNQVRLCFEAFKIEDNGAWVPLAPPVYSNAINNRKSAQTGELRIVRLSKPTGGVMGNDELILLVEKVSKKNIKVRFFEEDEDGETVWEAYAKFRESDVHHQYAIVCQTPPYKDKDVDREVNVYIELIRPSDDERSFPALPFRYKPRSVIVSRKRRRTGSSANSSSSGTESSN

Assay [3] addresses T3, GST-Aq-NF-kB (Amphimedon queenslandica, UniProt A9Y5G7 2-389).
T3 sequence: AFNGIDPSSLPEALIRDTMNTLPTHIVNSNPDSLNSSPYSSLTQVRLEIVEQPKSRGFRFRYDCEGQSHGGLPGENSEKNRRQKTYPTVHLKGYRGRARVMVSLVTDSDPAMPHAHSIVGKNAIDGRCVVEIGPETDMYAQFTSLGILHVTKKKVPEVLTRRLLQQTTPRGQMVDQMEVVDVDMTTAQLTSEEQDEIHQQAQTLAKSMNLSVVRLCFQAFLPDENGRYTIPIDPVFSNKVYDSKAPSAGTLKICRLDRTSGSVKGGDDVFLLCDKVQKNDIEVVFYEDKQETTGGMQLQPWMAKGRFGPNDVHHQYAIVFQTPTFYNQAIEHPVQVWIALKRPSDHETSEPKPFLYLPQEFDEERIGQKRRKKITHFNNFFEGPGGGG

The target in assay [4] is T4, GST-Co-NF-kB (Capsaspora owczarzaki, UniProt F1ARL5 200-546).
T4 sequence: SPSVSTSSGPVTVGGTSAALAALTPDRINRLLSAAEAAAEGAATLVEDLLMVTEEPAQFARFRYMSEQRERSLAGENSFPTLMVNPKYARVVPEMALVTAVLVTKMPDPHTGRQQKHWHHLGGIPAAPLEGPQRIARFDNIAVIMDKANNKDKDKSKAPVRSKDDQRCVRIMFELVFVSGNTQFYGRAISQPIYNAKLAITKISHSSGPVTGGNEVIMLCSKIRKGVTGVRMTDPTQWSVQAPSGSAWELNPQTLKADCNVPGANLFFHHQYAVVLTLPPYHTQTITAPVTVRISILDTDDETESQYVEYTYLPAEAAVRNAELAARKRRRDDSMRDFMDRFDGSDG

In assay [5] the target is T5, GST-Nv-NF-kB (Cys allele) (Nematostella vectensis, UniProt E5G601 2-411).
T5 sequence: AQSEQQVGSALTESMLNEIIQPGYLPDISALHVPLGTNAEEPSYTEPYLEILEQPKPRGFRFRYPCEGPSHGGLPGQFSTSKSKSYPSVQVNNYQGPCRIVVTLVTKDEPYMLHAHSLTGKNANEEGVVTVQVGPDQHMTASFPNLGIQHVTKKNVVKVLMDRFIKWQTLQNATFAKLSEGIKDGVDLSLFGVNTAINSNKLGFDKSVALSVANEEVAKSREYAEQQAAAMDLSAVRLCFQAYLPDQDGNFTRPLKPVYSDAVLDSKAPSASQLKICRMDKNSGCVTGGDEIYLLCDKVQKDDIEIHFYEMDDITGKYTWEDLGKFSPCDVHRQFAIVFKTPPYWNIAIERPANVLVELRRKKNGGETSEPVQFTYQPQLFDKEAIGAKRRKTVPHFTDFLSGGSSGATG

As for “CCGATTAACATCAGGAAACACCATGATGTTAATCGGGTCTTGATTCGCTTGACGCTGCTG”, the binding signal in assay [1] was found to be 1 z-score; in assay [2], 1.77 z-score; in assay [3], 1.49 z-score.

Regarding “CCGATTAACATCACTCCCCCCCCTGATGTTAATCGGGTCTTGATTCGCTTGACGCTGCTG”, the binding signal in assay [1] turned out to be 5.73 z-score; in assay [4], 6.72 z-score; in assay [2], 4.43 z-score; in assay [3], 4.65 z-score.

As to “CCGATTAACATCACGGGATCTCCTGATGTTAATCGGGTCTTGATTCGCTTGACGCTGCTG”, the figures for the binding signal in assay [1], in assay [2] and in assay [3] were 2.16 z-score, 4.06 z-score and 3.77 z-score, respectively.

For “CCGATTAACATCAGGGCATCCCATGATGTTAATCGGGTCTTGATTCGCTTGACGCTGCTG”, the binding signal in assay [1] came out at 1.37 z-score; in assay [2], 5.99 z-score; in assay [3], 2.34 z-score.

For “CCGATTAACATCAGGAGGTTCCCTGATGTTAATCGGGTCTTGATTCGCTTGACGCTGCTG”, the binding signal in assay [1] was 2.28 z-score; in assay [2] it was 2.47 z-score; in assay [3], 3.68 z-score.

Turning to “CCGATTAACATCAGGAGATCCCATGATGTTAATCGGGTCTTGATTCGCTTGACGCTGCTG”, the binding signal came out at 1.24 z-score in assay [1], 4.37 z-score in assay [2] and 2.7 z-score in assay [3].

Take “CCGATTAACATCACGGCAACCCCTGATGTTAATCGGGTCTTGATTCGCTTGACGCTGCTG”: the binding signal in assay [1] turned out to be 1.78 z-score; in assay [2], 1.46 z-score; in assay [3], 2.35 z-score.

Consider “CCGATTAACATCAGGGCATTCCATGATGTTAATCGGGTCTTGATTCGCTTGACGCTGCTG”, for which the binding signal in assay [1] stood at 1.14 z-score; in assay [2], 1.84 z-score; in assay [3] it was 2.1 z-score.

Turning to “CCGATTAACATCACGGAGATCCCTGATGTTAATCGGGTCTTGATTCGCTTGACGCTGCTG”, the binding signal was determined as 1.39 z-score in assay [1], 4.73 z-score in assay [2] and 3.81 z-score in assay [3].

For “CCGATTAACATCAGGAATGCCCATGATGTTAATCGGGTCTTGATTCGCTTGACGCTGCTG”, the binding signal in assay [1] was 1.27 z-score; in assay [2], 1.49 z-score; in assay [3] it was 1.96 z-score.

“CCGATTAACATCAGTAGTGGGGCTGATGTTAATCGGGTCTTGATTCGCTTGACGCTGCTG”: the binding signal in assay [5] worked out at 1.01 z-score; in assay [3], 1.72 z-score.

In the case of “CCGATTAACATCACCGGAATTTCTGATGTTAATCGGGTCTTGATTCGCTTGACGCTGCTG”, the binding signal in assay [1] is 1.27 z-score; in assay [2], 1.58 z-score; in assay [3], 2.45 z-score.

Consider “CCGATTAACATCAGGAATCCCAATGATGTTAATCGGGTCTTGATTCGCTTGACGCTGCTG”, for which the binding signal stood at 1.71 z-score in assay [1], 7.14 z-score in assay [2] and 1.48 z-score in assay [3].

As for “CCGATTAACATCAAGAAATTTCCTGATGTTAATCGGGTCTTGATTCGCTTGACGCTGCTG”, the results for the binding signal in assay [5] and in assay [3] were 1.11 z-score and 2.06 z-score, respectively.

With “CCGATTAACATCACGGGATGTCCTGATGTTAATCGGGTCTTGATTCGCTTGACGCTGCTG”, the binding signal in assay [1] turned out to be 1.47 z-score; in assay [2], 3.42 z-score; in assay [3] it was 3.06 z-score.

Turning to “CCGATTAACATCACGGGCTTTCCTGATGTTAATCGGGTCTTGATTCGCTTGACGCTGCTG”, the binding signal stood at 1.64 z-score in assay [1], 3.81 z-score in assay [2] and 4.66 z-score in assay [3].

As to “CCGATTAACATCAGGAAAGCCCATGATGTTAATCGGGTCTTGATTCGCTTGACGCTGCTG”, the binding signal worked out at 1.24 z-score in assay [1], 4.29 z-score in assay [2] and 3.12 z-score in assay [3].

In the case of “CCGATTAACATCAGGGGTGCCCATGATGTTAATCGGGTCTTGATTCGCTTGACGCTGCTG”, the binding signal in assay [1] was determined as 1.69 z-score; in assay [2], 3.52 z-score; in assay [3] it was 1.5 z-score.

With “CCGATTAACATCAGCGGAATTCCTGATGTTAATCGGGTCTTGATTCGCTTGACGCTGCTG”, the figures for the binding signal in assay [1], in assay [2] and in assay [3] were 1.33 z-score, 2.27 z-score and 1.89 z-score, respectively.

Take “CCGATTAACATCAAGGAAATACCTGATGTTAATCGGGTCTTGATTCGCTTGACGCTGCTG”: the binding signal worked out at 1.2 z-score in assay [1], 3.3 z-score in assay [2] and 3.81 z-score in assay [3].
